Pf Dd2 inh: Plasmodium falciparum Dd2 growth inhibition; P. falciparum Dd2 growth, SYBR Green, 72 h; Potency, µM (titrated, usually from 28.9 µM), most hits filed as inhibitors; hit rate 4.3% among 120,000; AID 1347417; active means well fitted inhibition curve with a large enough effect; further: nearly all actives have a fitted effect of over 65% in size
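Infected erythrocytes (Dd2, 0.3% parasitemia, 2.5% hematocrit final) are added to compound in RPMI-1640/Albumax II medium, grown 72 h at 37C in low oxygen, then lysed with saponin/Triton-X containing SYBR Green and read by fluorescence.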
Hits are given with their value; 0 = inactive; [ ] = another dose, or the depositor's remark. Shown is part of a subset that was picked to be rich in hits.

SMILES	Pf Dd2 inh
CC(C(=O)NCc1nc2ccccc2n1C)C1CCOCC1 (stereo not drawn)	0
CCn1cc2nc(SCc3cccc(C)c3)n(CCc3ccccc3)c(=O)c2n1	0
CCc1ccc(CN2CCC(C(=O)Nc3ccc(Oc4cccnc4)cc3)CC2)o1	11µM
COc1ncccc1-c1cnc2[nH]cc(CC(=O)Nc3ccccc3C)c2c1	10µM
CCn1cc(-c2c(-c3ccccc3)ncn2C(CO)C(=O)O)cn1 (stereo not drawn)	0
CCCN(CC1CCOC1)S(=O)(=O)c1cc(F)cc(F)c1 (stereo not drawn)	0[5.79 µM]
COc1cc2c(cc1OC)C(CNC(=O)c1cccc(F)c1)N(C(=O)Nc1ccc(C)cc1)CC2 (stereo not drawn)	0
CC(C)CCNC(=O)Cn1ccn2nc3c(c2c1=O)CCCC3	0
Cc1ncsc1CN1C[C@@H](NC(=O)c2cccnc2)C[C@H]1CO	0
CCc1nc2c(c(-c3ccc(Cl)cc3)n1)CN(Cc1ccc(OC(F)(F)F)cc1)CC2	8.91µM
CC(=O)Nc1cccc(C(=O)NCCn2ccn3nc(-c4ccc(C)cc4C)cc3c2=O)c1	5.6µM
COc1cc(OC)c(C2C=C(c3ccc(C)cc3)Nc3c(C(=O)Nc4ccccc4)cnn32)cc1OC (stereo not drawn)	10µM
COc1ccc(CN2CCCC3(Cc4ccccc4CNC3=O)C2)c(OC)n1 (stereo not drawn)	5µM
CN(C)C(=O)N1CCc2nc(-c3ccccc3)nc(-c3ccc(Cl)cc3)c2C1	0
COc1ccc(-c2noc(-c3cccn3CC(=O)N3CCN(c4ccccc4OC)CC3)n2)cc1F	0
O=C(O)CCC(=O)N1Cc2ccccc2CC2(CCCN(Cc3cccnc3)C2)C1 (stereo not drawn)	0
COc1ccc2c(c1)c(CN1CCc3nc(N4CCN(C)CC4)[nH]c(=O)c3CC1)cn2C	0[5.79 µM]
c1cc(-c2cc(-c3ccncc3)c3cncn3c2)c2[nH]ncc2c1	0
CC1(C)CN(C(=O)Cn2cc(C(F)(F)F)ccc2=O)C[C@]1(C)O	0
CC(C)(C)CC(=O)NCC(c1ccc2c(c1)OCO2)N1CCN(c2ccccc2)CC1 (stereo not drawn)	7.1µM
Cn1nc2n(c1=O)CCC(NS(=O)(=O)c1ccc3c(c1)CCCC3)CC2 (stereo not drawn)	0
COc1ccc(N2CCN(c3cc(C)nc4nc(-c5ccc(C)cc5)nn34)CC2)cc1	0
CCn1cc(C(=O)NCc2ccccc2Cl)c(=O)c2cc(S(=O)(=O)N3CCOCC3)ccc21	0
O=C1NC(=NC2CCCCC2)C2(CCN([S+](=O)([O-])c3cccc(C(F)(F)F)c3)C2)N1c1cccnc1 (stereo not drawn)	0
CC(=O)N1CCC2(CC1)CN(C(=O)c1ccc3[nH]ccc3c1)Cc1ccccc1O2	10µM
SMILES	Pf Dd2 inh
O=C(c1cccc(Cl)c1)N1CCN(CCc2ccccn2)CC1	0
CC(C)CC(NC(=O)c1cccc(-n2cnnc2)c1)c1ncnn1C (stereo not drawn)	0
COC[C@@H]1[C@H](NC(=O)c2cnc3c(c2)CCC3)[C@@H]2CCO[C@H]12	0
O=C1NCCCN1C1CCN(Cc2ccccc2C(F)(F)F)CC1	0
CCCCN1C(=O)CC[C@H]2CN(C(=O)c3ccccc3Cl)CC[C@H]21	0
COc1ccccc1N1CCCc2ncc(C(=O)NCCc3ccccc3)cc21	0
COC(=O)C1=CN(CC(=O)Nc2ccccc2C(F)(F)F)S(=O)(=O)N=C1C	0
CCOc1cccc2cc(-c3nnc(Nc4ccc(F)c(Cl)c4)s3)c(=O)oc12	0
O=C1CC2(CCN(Cc3ccccc3)CC2)Oc2ccccc2N1	0
O=C1NC2(CCCN(Cc3ccsc3)C2)COc2ccccc21 (stereo not drawn)	0
O=C(c1ccc2c(c1)OCO2)N1CCC(Cc2nc(-c3ccccc3)no2)CC1	0
COCC(=O)NC[C@@H]1C=C(C)[C@H](Cc2nc3ccc(Cl)cc3[nH]2)C[C@H]1C(C)C	2.51µM
COCCC(=O)N1CCC2(CC1)NCCc1c2[nH]c2ccc(OC)cc12	0
CN1CCN(C(=O)C2CCCCC(=O)N2)CC1 (stereo not drawn)	0
CCNC(=O)N1CCC2(CC1)CC(N(C)Cc1ccccc1)CCO2 (stereo not drawn)	0
CCOC(=O)c1c(C)oc2ncnc(Nc3ccc(OCC)cc3)c12	0
CC1(C(=O)O)CCN(C(=O)c2cccc(Cl)c2)CC1	0
CCn1cc(S(=O)(=O)c2ccccc2)c(=O)c2cc(F)c(N3CCN(c4ccccc4)CC3)cc21	3.16µM
O=C1Nc2ccccc2CC12CCCN2Cc1ccc(Cl)cc1 (stereo not drawn)	0
Cn1nccc1C(=O)N1CCCN(S(=O)(=O)c2ccccc2)CCC(=O)NCC1	0
Cc1nc(-c2c3n(c(=O)n(CC(=O)NCc4ccccc4)c2=O)CCCC3)no1	0
COc1ccc(S(=O)(=O)N2CCCC(Cc3noc(-c4cnccn4)n3)C2)cc1 (stereo not drawn)	0
COc1cccc(CN2CCN3C(=O)N(Cc4ccccn4)C[C@H]3C2)c1	0
O=C(O)C1CC2(CCN(C(=O)NCCc3ccccc3)CC2)CN1 (stereo not drawn)	0
Cc1ccc(CCNc2ncnc3onc(-c4ccc(F)cc4)c23)cc1	0
SMILES	Pf Dd2 inh
CN1CC(=O)N(c2ccccc2)Cc2c(NC3CC3)ncnc21	0
Cc1ccc(-c2noc([C@@H]3CCCN3C(=O)c3ccc(C)nc3)n2)cc1	0
Cc1cccc(N(C)C(=O)Cn2nc3n(c2=O)CCCC3)c1	0
CCOC(=O)C1(Cc2ccccc2)CCNCC1	5.62µM
COc1cccc(-c2ccc(NC(=O)C3CCCN3C(=O)Cn3cccn3)cc2)c1 (stereo not drawn)	0
COC[C@@H]1CN(C(=O)c2cn3ccccc3n2)C[C@H]1c1nc(C)no1	0
O=C(NCc1ccncc1)c1ccc2c(c1)OCCN(c1ccccc1)C2	0
CCOc1ccccc1NC(=O)CSc1nc2cc(OC)c(OC)cc2c2nc(-c3ccccc3)nn12	0
Cc1nc(-c2c3n(c(=O)n(CC(=O)Nc4ccc(F)cc4)c2=O)CCCC3)no1	0
CCC(=O)N1CCc2cc(CNS(=O)(=O)c3cccs3)ccc21	0
CS(=O)(=O)N1C[C@H]2CCN(Cc3cc(Cl)ccc3F)C[C@H]21	0
CC(C)(C)c1ccc(C(=O)Nc2nc3c(s2)C[C@@H]2[C@](C)(CO)[C@H](O)CC[C@@]2(C)[C@@H]3CC(=O)N2CCC(C(N)=O)CC2)cc1	11µM
Cc1ccc(CN2CCC[C@H]2C(=O)N2CCCCCCNC(=O)CC2)o1	0
CCCNC(=O)c1c(NC(=O)c2ccccc2)sc2c1CCC(C(C)(C)C)C2 (stereo not drawn)	11.2µM
